High-throughput results (PubChem)
U2OS ROS induce – raises reactive oxygen species in U2OS cancer cells; ROS induction (% of piperlongumine), % at 10 µM; U2OS ROS induction, H2DCF-DA fluorescence; actives 2% (n = 46,000); in the data active means ROS induction above about 79%, passing the limit was not always enough;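 further: 0% = DMSO vehicle median and 100% = reference compound median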
MITF inh – inhibitors of MITF; TRPM1 promoter luciferase, luminescence, 24 h; inhibition, % (test concentration not listed); actives 0.28% (n = 37,000); in the data active means inhibition above about 85%;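 further: human melanocyte line stably carrying TRPM1 promoter luciferase reporter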
BJeLR viab HTS – compounds reducing viability of BJeLR cells; viability loss activity score, % (concentration not given with the values); BJeLR fibroblasts viability, CellTiterGlo ATP luminescence, 48 h; HRASV12, hTERT and SV40 LT/ST transformed; actives 0.64% (n = 30,000); in the data active means viability loss activity score above about 50%;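 further: higher score means fewer live cells and less ATP luminescence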
YB-1 expression – YB-1 expression inhibition. U2OS, qRT-PCR YB-1 vs CDIP delta delta Cp, 16 h; active compounds read high; zero = DMSO, each unit about twofold. delta delta Cp (YB-1 minus CDIP) (no concentration beside the values). actives 0.37% (n = 30,000);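 active means delta delta Cp rounded down to an integer at or above 3, about 3 SD of DMSO wells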;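 further: higher means less YB-1 transcript or more CDIP transcript relative to DMSO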
* hit, by the source's call. In the library only some 2.5% were active in any assay of this set; here they are far more common.

For Cc1cccc(CCNC(=O)CSc2c3c(nc4ccc(Cl)cc24)CCCC3)c1 the results were BJeLR viab HTS -1.
`O=C1O[C@H](c2ccccc2)[C@H](c2ccccc2)N2[C@H]1[C@@H](C(=O)N1CCCCCCC1)[C@]1(C(=O)Nc3ccc(C#CC4=CCCCC4)cc31)[C@H]2c1ccc(OCCO)cc1` gave U2OS ROS induce 100* and YB-1 expression 0.088.
For C[C@H](CO)N1C[C@H](C)[C@H](CN(C)CC2CCCCC2)Oc2ccc(NC(=O)CCCN(C)C)cc2C1=O the results were U2OS ROS induce 0, MITF inh -5, BJeLR viab HTS -1 and YB-1 expression 18*.
CCOC(=O)C(C)Oc1ccc2c(-c3ccccc3)cc(=O)oc2c1 (stereo not drawn) was read as U2OS ROS induce 107*, MITF inh -11, BJeLR viab HTS -11 and YB-1 expression -0.007.
For CC1CCCN(S(=O)(=O)c2ccccc2)C1 (stereo not drawn) the results were U2OS ROS induce -8 and BJeLR viab HTS 3.
For Nc1nc(SCc2nc(-c3ccccc3)no2)[nH]c(=O)c1-c1ccccc1 the results were U2OS ROS induce 106* and MITF inh -7.
For O=C(Nc1ccc(-c2nc3ccccc3s2)cc1)Nc1cc(F)cc2c1OCOC2 the results were U2OS ROS induce -2 and BJeLR viab HTS -7.
COc1ccc(NC(=O)N(C)C[C@@H]2Oc3ccc(NC(=O)Cc4ccccc4)cc3CC(=O)N([C@@H](C)CO)C[C@@H]2C)cc1 was read as U2OS ROS induce -7, MITF inh -2 and YB-1 expression -0.027.
`C[C@H]1CN([C@@H](C)CO)C(=O)c2cccc(NC(=O)c3nc4ccccc4s3)c2O[C@H]1CN(C)Cc1ccc(Oc2ccccc2)cc1` gave U2OS ROS induce 95*, MITF inh -15, BJeLR viab HTS 7 and YB-1 expression -0.15.
COc1cccc(C2CC(C(F)(F)F)n3ncc(C(=O)NCc4cccnc4)c3N2)c1 (stereo not drawn) was read as U2OS ROS induce 101* and MITF inh 0.
For CCN(Cc1ccccc1)C(=O)CSc1nc2ccccc2c2nc3ccccc3n12 the results were U2OS ROS induce 0 and BJeLR viab HTS 0.
COc1ccc(NC(=O)N(C)C[C@H]2Oc3ccc(NS(=O)(=O)c4ccc(OC)cc4)cc3CC(=O)N([C@H](C)CO)C[C@H]2C)cc1 was read as U2OS ROS induce 81*, MITF inh -3 and YB-1 expression -0.013.
`C[C@@H]1CN([C@H](C)CO)C(=O)Cc2cc(N(C)C)ccc2O[C@@H]1CN(C)C(=O)NC1CCCCC1` gave U2OS ROS induce 108*, MITF inh 3 and YB-1 expression 0.2.
For CCOC(=O)c1c(NC(=O)c2ccccc2)sc2c1CC(C(C)C)OC2 (stereo not drawn) the results were BJeLR viab HTS 4.
Screening Cc1ccc(OC(=O)c2cc(S(=O)(=O)N3CCCC3)ccc2C)cc1C returned U2OS ROS induce 4 and BJeLR viab HTS 0.
For COc1ccc(S(=O)(=O)Nc2ccc3c(c2)C(=O)N([C@@H](C)CO)C[C@@H](C)[C@H](CN(C)S(=O)(=O)c2ccc(F)cc2)O3)cc1 the results were U2OS ROS induce 2, MITF inh -8, BJeLR viab HTS 0 and YB-1 expression 0.1.
For C[C@H](CO)N1C[C@H](C)[C@@H](CN(C)C(=O)Nc2ccc(C(F)(F)F)cc2)Oc2ccc(NC(=O)NC3CCCCC3)cc2C1=O the results were U2OS ROS induce 36, MITF inh 17 and YB-1 expression 0.065.
COc1ccc(OC)c(NC(=O)COc2ccc3c(=O)c(Oc4ccccc4Br)coc3c2)c1 was read as MITF inh 95*.
`O=S(=O)(c1ccccc1)c1nnn2c1nc(Cl)c1ccccc12` gave BJeLR viab HTS 1.
`O=c1c2ccccc2nc(SCc2ccc3c(c2)OCO3)n1-c1ccccc1` gave U2OS ROS induce 107*, MITF inh 29, BJeLR viab HTS 1 and YB-1 expression -0.6.
C=CCN1Cc2ccccc2[C@@H]2OC(c3ccc(OCCCO)cc3)=N[C@]2(CCS(=O)(=O)c2ccccc2)C1=O was read as U2OS ROS induce 51 and YB-1 expression 0.25.
C[C@H]1CN([C@@H](C)CO)C(=O)c2cc(NC(=O)Cc3ccccc3)ccc2O[C@@H]1CN(C)Cc1ccc(-c2ccccc2)cc1 was read as U2OS ROS induce 177*, MITF inh -6, BJeLR viab HTS -7 and YB-1 expression 0.73.
Screening N#CC1=C(N)N(c2sc3c(c2C#N)CCCC3)C2=C(CCC2)C1(C(F)(F)F)C(F)(F)F returned U2OS ROS induce 205* and BJeLR viab HTS 5.
`CC(=O)O[C@@H]1[C@@H](O)[C@H](C)O[C@@H](O[C@H]2[C@@H]3C=CO[C@@H](O[C@@H]4O[C@H](CO)[C@@H](O)[C@H](O)[C@H]4O)[C@@H]3[C@@]3(CO)O[C@@H]23)[C@@H]1OC(=O)/C=C/c1ccc(O)cc1` gave U2OS ROS induce 73, MITF inh 12, BJeLR viab HTS 1 and YB-1 expression 0.053.
For CCOc1ccc(S(=O)(=O)NCc2ccccc2)cc1-c1nc2c(C(C)(C)C)nn(C)c2c(=O)[nH]1 the results were U2OS ROS induce 201*, MITF inh 76, BJeLR viab HTS -3 and YB-1 expression -0.45.
Screening Cc1ccc2nc(-c3ccncc3)cc(-c3ccccc3)c2c1 returned U2OS ROS induce 88* and BJeLR viab HTS 1.
C[C@@H]1CCCCO[C@@H](CN(C)S(=O)(=O)c2ccccc2)[C@@H](C)CN([C@H](C)CO)C(=O)c2cc(NC(=O)Nc3ccc(F)cc3)ccc2O1 was read as U2OS ROS induce 105*, MITF inh 14 and YB-1 expression 0.21.
CCc1cccc(NC(=O)C(CC(C)C)NC(=O)C2CCCCC2)c1 (stereo not drawn) was read as BJeLR viab HTS 2.
`CC(C)CCNC(=O)c1cc(-c2ccccn2)nc2ccccc12` gave U2OS ROS induce 30 and BJeLR viab HTS -4.
`C[C@@H]1CN([C@H](C)CO)C(=O)c2cc(NC(=O)C3CC3)ccc2O[C@@H]1CN(C)C(=O)Nc1ccc(C(F)(F)F)cc1` gave U2OS ROS induce -7, MITF inh -5, BJeLR viab HTS -1 and YB-1 expression 0.26.
`O=C(O)CCC(=O)Nc1ccc2c(c1)C(=O)NC2=O` gave U2OS ROS induce -6 and MITF inh 7.
